Experimental data taken from PubChem BioAssay (NCATS).
Inconclusive results are not listed. The source made the active and inactive calls. Unless noted, calls come from the whole dose curve; as a rule, active = well fitted curve in either direction with a large enough effect (not every such curve was filed as active); inconclusive = small, poorly fitted or top-dose-only effect, or another doubt; inactive = flat fitted curve, though single readings scatter.

What was measured:
[1] = target: Lysosomal acid glucosylceramidase (Homo sapiens) (UniProt P04062); assay: Glucocerebrosidase-p2 (AID 348; in the data active = potency below about 10 µM; note: potency is the fitted concentration of half-maximal effect); details: purified GBA, blue fluorogenic substrate, 40 min
Procedure, shortened: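 Normal human glucocerebrosidase (0.2 nM) with blue fluorogenic substrate (80 uM final) in citrate/phosphate pH 5.9 with 10mM sodium taurocholate, 0.01% tween-20; 40 min RT, NaOH/glycine stop; fluorescence Ex 365/Em 440; AC50 from a titration from 0.6 nM upwards.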

[2] = AP1 Signaling Pathway (AID 357); details: ME-180 AP-1-bla reporter, EGF-induced, beta-lactamase ratio, 5 h; at 7.69 µM (top of the series) unless noted;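 note: ME-180 reporter cells stimulated with EGF at its EC50 level; % is set by controls: 0 for no effect and ±100 for the full control effect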
Procedure, shortened: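 Modulation of EGF-driven AP-1 transcription was assessed with a beta-lactamase reporter in ME-180 cells. Compound and EC50 EGF were co-incubated 5 hours at 37 °C before 2.5-hour CCF4 loading at room temperature and dual-emission reading.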

[3] = Stat Signaling Pathway (AID 446); details: ME-180 SIE beta-lactamase reporter, IL-6 stimulated, 5 h; at 7.69 µM (top of the series) unless noted;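 note: ME-180 cervical cancer cells given 40 pM IL-6 alongside compound; SIE-controlled beta-lactamase reporter measured as 460/530 nm FRET emission ratio; % is set by controls: 0 for no effect and ±100 for the full control effect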
Procedure, shortened: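 FRET read-out (405 nm excitation, 460/530 nm emission) of a beta-lactamase reporter under a STAT-inducible element in ME-180 cervical carcinoma cells. Cells with compound receive 40 pM IL-6 for 5 h. Values are normalised to AC90 stimulation and AC90 JAK-inhibitor controls.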

[4] = target: Glucocorticoid receptor (Homo sapiens) (UniProt P04150); assay: GR-EFC Redistribution (AID 451; calls by dose curve; note: potency is the fitted concentration of half-maximal effect); details: CHO-K1 GR-EFC translocation, beta-gal luminescence, 2 h
Procedure, shortened: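 Translocation of GR-ED fusion to nuclear EA restores b-gal, read by luminescence after 1 h room-temperature detection. Engineered CHO-K1 biosensor cells, 1,000/well, exposed 2 h at 37 C to titrations up to 46 uM final.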

[5] = target: Mitogen-activated protein kinase 10 (Mus musculus) (UniProt Q61831); assay: JNK3 AlphaScreen Assay (AID 530); details: JNK3 lysate, c-Jun phosphorylation; series mostly up to 57.1 µM;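 note: kinase came from lysate of stimulated human HepG2 cells; signal reports phosphorylation of biotinylated GST-cJun 1-79 at Ser73 with 10 µM ATP; % is set by controls: 0 for no effect and ±100 for the full control effect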
Procedure, shortened: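 Kinase buffer: 20 mM Tris-HCl pH 7.6, 10 mM MgCl2, 1 mM DTT, 0.1 mM Na3VO4, 0.01% Tween-20; ATP 10 uM. Substrate biotin-GST-cJun(1-79), enzyme from activated HepG2 lysates. Detection by Ser73 phospho-antibody AlphaScreen.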

[6] = target: 3',5'-cyclic-AMP phosphodiesterase 4B (Homo sapiens) (UniProt Q07343); assay: qHTS Assay for Inhibitors of PDE-IV (AID 607; active = well fitted activation curve with a large enough effect in the main read-out, with a control signal flat, not every such curve was filed as active; note: % of control where 0% means no effect); details: HEK293 ACTOne CNG channel cells, membrane potential fluorescence; series mostly up to 22.9 µM
Procedure, shortened: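 Cell-based read-out of cAMP via a modified cyclic nucleotide-gated channel and membrane potential dye (535/590 nm) in HEK293 cells expressing PDE4 endogenously. Compounds tested up to 22.9 uM final; 100 uM RO 20-1724 reference.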

[7] = Primary qHTS for small molecule stabilizers of the endoplasmic reticulum resident proteome: Secreted ER Calcium Modulated Protein (SERCaMP) assay (AID 1508630; active = well fitted curve in the direction sought with a large enough effect; an effect the other way counts as inactive or inconclusive; note: % is set by controls: 0 for no effect and ±100 for the full control effect); details: SH-SY5Y GLuc-SERCaMP (Gaussia luciferase released on ER calcium loss) secretion, thapsigargin, luminescence; series mostly up to 38.4 µM
Procedure, shortened: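 The SH-SY5Y reporter protocol was run at 3 concentrations up to 38.3 uM (primary) or 11 concentrations (follow-up): 16 h compound, 100 nM thapsigargin for 4 h, then extracellular luciferase luminescence.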

[8] = NFAT Signaling Pathway (AID 444); details: Jurkat NFAT-bla M1, carbachol, beta-lactamase ratio, 5 h; at 7.69 µM (top of the series) unless noted
Procedure, shortened: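 Read-out: CCF4 FRET ratio (460 nm/530 nm) after 1 h RT dye loading, used for %activity and AC50 from titration series. Cells: Jurkat NFAT-β-lactamase/M1 line, treated with compound plus 1 uM carbachol for 5 h, 37 °C.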

[9] = qHTS Assay for Identification of Small Molecule Agonists for Hypoxia Response Element Signaling Pathway (AID 914; active = well fitted activation curve with a large enough effect in the signal ratio, with a control signal flat, not every such curve was filed as active; the % refers to the signal ratio; note: % of control where 0% means no effect); details: ME-180 (cervical carcinoma) HRE-bla reporter, beta-lactamase ratio, CoCl2, 17 h; activation: hits give high values
Procedure, shortened: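 In Opti-MEM containing 0.5% dialyzed FBS and 10 mM HEPES, ME-180 HRE-bla cells received a compound titration and EC50 CoCl2. They were incubated 17 hours, then CCF4-loaded 2.5 hours at room temperature before ratio reading.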

[10] = target: Cytochrome P450 3A4 (Homo sapiens) (UniProt P08684); assay: qHTS Assay for Activators of Cytochrome P450 3A4 (AID 885; active = well fitted curve in the direction sought with a large enough effect; an effect the other way counts as inactive or inconclusive; note: nearly all actives have a fitted effect of over 65% in size); details: recombinant CYP3A4, Luciferin-PPXE luminescence, 60 min; series mostly up to 57.1 µM
Procedure, shortened: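 Luminescent readout of luciferin formed from 25 uM Luciferin-PPXE (KM level) by 20 nM CYP3A4 in 200 mM KPO4, with 60 min NADPH-driven reaction at room temperature after 10 min compound exposure. Ketoconazole (57 uM) defined 100% inhibition.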

[11] = target: Glucocorticoid receptor (Homo sapiens) (UniProt P04150); assay: GR-GFP Redistribution (AID 450;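 active = compounds whose dose series gives a full or clear partial fitted curve of increased nuclear translocation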; note: potency is the fitted concentration of half-maximal effect); details: U2OS GR-GFP nuclear translocation, laser cytometry, 2 h

Sequence of Glucocorticoid receptor (Homo sapiens) (P04150 whole entry, looked up, the tested form may be a part): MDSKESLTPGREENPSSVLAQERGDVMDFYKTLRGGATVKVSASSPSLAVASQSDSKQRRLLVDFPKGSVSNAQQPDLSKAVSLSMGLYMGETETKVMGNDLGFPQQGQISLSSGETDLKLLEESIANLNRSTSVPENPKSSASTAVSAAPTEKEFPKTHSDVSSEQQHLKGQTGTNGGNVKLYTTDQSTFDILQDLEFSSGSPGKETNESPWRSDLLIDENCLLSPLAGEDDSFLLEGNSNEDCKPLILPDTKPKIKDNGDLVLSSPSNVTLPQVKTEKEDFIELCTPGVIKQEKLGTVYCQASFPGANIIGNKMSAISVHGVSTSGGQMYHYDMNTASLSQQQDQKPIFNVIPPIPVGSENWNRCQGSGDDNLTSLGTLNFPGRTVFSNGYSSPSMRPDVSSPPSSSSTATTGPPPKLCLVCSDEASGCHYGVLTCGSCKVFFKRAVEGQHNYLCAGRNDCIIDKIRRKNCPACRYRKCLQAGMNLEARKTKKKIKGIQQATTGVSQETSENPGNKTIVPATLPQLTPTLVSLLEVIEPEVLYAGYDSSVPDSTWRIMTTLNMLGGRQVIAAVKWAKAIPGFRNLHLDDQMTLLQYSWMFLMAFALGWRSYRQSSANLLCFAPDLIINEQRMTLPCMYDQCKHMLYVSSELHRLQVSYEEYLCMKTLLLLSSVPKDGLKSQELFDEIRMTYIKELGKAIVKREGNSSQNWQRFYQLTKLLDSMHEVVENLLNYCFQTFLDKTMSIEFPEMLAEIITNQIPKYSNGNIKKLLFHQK
Sequence of Cytochrome P450 3A4 (Homo sapiens) (P08684 whole entry, looked up): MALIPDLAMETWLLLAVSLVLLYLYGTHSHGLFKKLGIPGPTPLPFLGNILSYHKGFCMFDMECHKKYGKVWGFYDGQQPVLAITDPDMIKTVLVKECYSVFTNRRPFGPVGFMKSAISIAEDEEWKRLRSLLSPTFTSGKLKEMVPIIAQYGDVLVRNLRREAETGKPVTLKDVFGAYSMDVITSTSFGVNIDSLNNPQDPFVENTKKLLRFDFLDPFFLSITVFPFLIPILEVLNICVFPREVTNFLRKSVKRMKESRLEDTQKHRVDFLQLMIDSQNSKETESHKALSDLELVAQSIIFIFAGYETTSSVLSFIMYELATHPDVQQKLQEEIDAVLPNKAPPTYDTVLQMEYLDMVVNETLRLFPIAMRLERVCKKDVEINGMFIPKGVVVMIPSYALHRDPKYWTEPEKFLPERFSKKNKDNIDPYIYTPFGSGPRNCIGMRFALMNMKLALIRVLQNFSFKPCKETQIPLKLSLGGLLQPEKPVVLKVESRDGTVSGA
Sequence of Lysosomal acid glucosylceramidase (Homo sapiens) (P04062 whole entry, looked up): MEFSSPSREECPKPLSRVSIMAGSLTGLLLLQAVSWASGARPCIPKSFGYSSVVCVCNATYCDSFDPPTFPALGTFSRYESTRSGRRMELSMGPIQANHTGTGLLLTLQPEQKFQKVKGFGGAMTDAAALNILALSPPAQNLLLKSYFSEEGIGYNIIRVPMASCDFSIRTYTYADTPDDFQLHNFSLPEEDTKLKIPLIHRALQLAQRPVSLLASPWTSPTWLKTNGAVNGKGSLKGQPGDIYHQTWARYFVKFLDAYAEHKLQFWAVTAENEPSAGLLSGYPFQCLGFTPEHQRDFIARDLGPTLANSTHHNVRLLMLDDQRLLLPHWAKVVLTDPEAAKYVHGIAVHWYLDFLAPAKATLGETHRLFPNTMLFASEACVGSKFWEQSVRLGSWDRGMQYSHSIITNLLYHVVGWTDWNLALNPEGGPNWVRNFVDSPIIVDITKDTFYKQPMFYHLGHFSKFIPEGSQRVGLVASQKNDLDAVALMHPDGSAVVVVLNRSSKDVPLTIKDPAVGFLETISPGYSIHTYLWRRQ
Sequence of 3',5'-cyclic-AMP phosphodiesterase 4B (Homo sapiens) (Q07343 whole entry, looked up): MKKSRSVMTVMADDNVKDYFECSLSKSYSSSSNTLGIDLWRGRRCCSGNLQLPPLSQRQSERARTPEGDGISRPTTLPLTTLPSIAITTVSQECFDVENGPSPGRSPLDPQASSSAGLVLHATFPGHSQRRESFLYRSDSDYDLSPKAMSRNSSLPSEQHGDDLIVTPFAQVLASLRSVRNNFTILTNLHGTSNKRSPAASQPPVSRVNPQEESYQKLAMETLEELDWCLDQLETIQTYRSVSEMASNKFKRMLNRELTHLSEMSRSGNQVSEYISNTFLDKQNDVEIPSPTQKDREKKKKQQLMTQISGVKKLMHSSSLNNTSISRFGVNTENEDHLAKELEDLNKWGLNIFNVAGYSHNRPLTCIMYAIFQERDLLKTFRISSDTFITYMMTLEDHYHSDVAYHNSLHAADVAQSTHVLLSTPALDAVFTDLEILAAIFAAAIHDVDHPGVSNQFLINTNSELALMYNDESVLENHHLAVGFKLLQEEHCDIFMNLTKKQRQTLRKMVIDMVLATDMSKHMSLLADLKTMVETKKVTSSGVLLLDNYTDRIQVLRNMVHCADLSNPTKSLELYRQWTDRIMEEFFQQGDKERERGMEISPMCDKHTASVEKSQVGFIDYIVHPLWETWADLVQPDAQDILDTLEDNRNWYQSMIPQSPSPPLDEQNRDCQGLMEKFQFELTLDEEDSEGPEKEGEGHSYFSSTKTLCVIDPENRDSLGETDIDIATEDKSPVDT

Cn1cccc1C(=O)N1CCC2(CCCN(C(=O)Nc3cccc(C#N)c3)C2)CC1
inactive: Potency [1] > 11.4 µM | activity change, negative = inhibition [2] -6.91% | activity, negative = inhibition [3] -16.1% | Potency [4] > 46 µM | Potency [5] | Potency [6] | outcome [7]

O=C(c1ccco1)N1CCC2(CCN(Cc3cc(C(F)(F)F)cc(C(F)(F)F)c3)CC2)CC1
inactive: Potency [1] > 11.4 µM | activity change, negative = inhibition [2] -1.98% | activity change, negative = inhibition [8] 2.65% | activity, negative = inhibition [3] 0.499% | Potency [4] > 46 µM | Potency [5] | Potency [6] | activation [9] -7.14% | outcome [7]

O=C(c1cnccn1)N1CCC2(CCCN(c3ccncc3)C2)CC1
inactive: Potency [1] > 11.4 µM | activity change, negative = inhibition [2] -3.01% | activity, negative = inhibition [3] -6.12% | Potency [4] > 46 µM | Potency [5] | Potency [6] | outcome [7]

O=S(=O)(c1ccccc1)N1CCC2(CCN(c3ccccc3)CC2)CC1
inactive: Potency [1] > 11.4 µM | activity change, negative = inhibition [2] 6.91% | activity change, negative = inhibition [8] -1.26% | activity, negative = inhibition [3] -14.2% | Potency [4] > 46 µM | Potency [5] | Potency [6] | Potency [10] | outcome [7]

O=C(c1ccncc1)N1CCC2(CCCN(c3ncccn3)C2)CC1
inactive: Potency [1] > 11.4 µM | activity change, negative = inhibition [2] -5.83% | activity, negative = inhibition [3] 5.19% | Potency [4] > 46 µM | Potency [5] | Potency [6] | outcome [7]

O=C(c1ccncc1)N1CCC[C@@]2(CCN(Cc3ccccc3)C2)C1
inactive: Potency [1] > 11.4 µM | activity change, negative = inhibition [2] 1% | activity change, negative = inhibition [8] -11.7% | activity, negative = inhibition [3] 7.78% | Potency [4] > 46 µM | Potency [5] | Potency [6] | Potency [10] | outcome [7]

COCCn1c(=O)c(-c2cccs2)nc2cnc(OCc3ccccc3)nc21
inactive: Potency [1] > 11.4 µM | activity change, negative = inhibition [2] 2.42% | activity change, negative = inhibition [8] 4.34% | Potency [11] > 9.22 µM | Potency [4] > 46 µM | Potency [5] | Potency [10] | outcome [7]

N#Cc1ccc(CN2CCC3(CC2)CCN(C(=O)c2cnccn2)CC3)cc1
inactive: Potency [1] > 11.4 µM | activity change, negative = inhibition [2] 4.06% | activity, negative = inhibition [3] -7.54% | Potency [4] > 46 µM | Potency [5] | Potency [6] | outcome [7]

O=C(Nc1ccccc1)N1CCCC2(CCN(C(=O)c3cccc(F)c3)CC2)C1
inactive: Potency [1] > 11.4 µM | activity change, negative = inhibition [2] -6.89% | activity, negative = inhibition [3] -6.85% | Potency [4] > 46 µM | Potency [5] | outcome [7]
